Rows were chosen to be rich in hits. Some 18% of all compounds tested hit in one or more screens of this group.
IL1B secr inh: qHTS for Inhibitors of Inflammasome Signaling: IL-1-beta AlphaLISA Primary Screen | THP-1 LPS/ATP IL-1B secretion, AlphaLISA, 16 h; active compounds read low | activity change, % at 57.5 µM | 360,000 tested, 4.7% active; in the data active = activity change below about -50%; inconclusive = mostly about -30% to -49%
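THP-1 cells pretreated 1 hr with compounds (up to 57.5 uM final), then stimulated with LPS (250 ng/mL final) plus ATP (1.25 mM final); secreted IL-1B measured by AlphaLISA after 16 hr, decreased signal indicating inhibition.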
TDP1 cell noCPT: qHTS for Inhibitors of human tyrosyl-DNA phosphodiesterase 1 (TDP1): qHTS in cells in absence of CPT; Potency, µM (titrated, usually from 46.2 µM), for the others: at the highest dose activity change, negative = growth inhibition, most hits filed as inhibitors; AID 686978, 2013; 420,000 tested, 15% active; DT40 Tdp1-/- hTDP1 cells, no CPT, ATP luminescence, 48 h; note: potency is the fitted concentration of half-maximal effect; nearly all actives have a fitted effect of over 55% in size
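DT40 Tdp1-/-;hTDP1 cells, no CPT (DMSO vehicle only), 400 cells/well; compounds pin-transferred; ≥48 hr, 37 °C; CellTiter-Glo 30 min RT dark, luminescence read.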
DT40 TDP1 CPT: qHTS for Inhibitors of human tyrosyl-DNA phosphodiesterase 1 (TDP1): qHTS in cells in presence of CPT. chicken DT40 Tdp1-/-;hTDP1 cells + 20 nM CPT, ATP luminescence, 48 h. Potency, µM (titrated, usually from 46.2 µM), for the others: at the top dose activity change, negative = growth inhibition, actives largely listed as inhibitors. 420,000 tested, 12% active; note: potency is the fitted concentration of half-maximal effect; nearly all actives have a fitted effect of over 55% in size
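Cell growth measured by CellTiter-Glo luminescence after a minimum 48 h, 37 C compound exposure with 20 nM CPT in Tdp1-knockout DT40 cells stably expressing hTDP1, seeded 400/well; qHTS titration format.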
RORg inh: qHTS for inhibitors of ROR gamma transcriptional activity | 310,000 tested, 5.4% active | Drosophila S2 Gal4-RORgamma UAS-luciferase reporter, 20 h | Nuclear receptor ROR-gamma (Mus musculus), P51450 | Potency, µM (highest dose often 53.6 µM), inactives show top-dose activity change, negative = inhibition, most hits filed as inhibitors; note: potency is the fitted concentration of half-maximal effect; nearly all actives have a fitted effect of over 60% in size
Target sequence (P51450 whole entry, looked up, the tested form may be a part): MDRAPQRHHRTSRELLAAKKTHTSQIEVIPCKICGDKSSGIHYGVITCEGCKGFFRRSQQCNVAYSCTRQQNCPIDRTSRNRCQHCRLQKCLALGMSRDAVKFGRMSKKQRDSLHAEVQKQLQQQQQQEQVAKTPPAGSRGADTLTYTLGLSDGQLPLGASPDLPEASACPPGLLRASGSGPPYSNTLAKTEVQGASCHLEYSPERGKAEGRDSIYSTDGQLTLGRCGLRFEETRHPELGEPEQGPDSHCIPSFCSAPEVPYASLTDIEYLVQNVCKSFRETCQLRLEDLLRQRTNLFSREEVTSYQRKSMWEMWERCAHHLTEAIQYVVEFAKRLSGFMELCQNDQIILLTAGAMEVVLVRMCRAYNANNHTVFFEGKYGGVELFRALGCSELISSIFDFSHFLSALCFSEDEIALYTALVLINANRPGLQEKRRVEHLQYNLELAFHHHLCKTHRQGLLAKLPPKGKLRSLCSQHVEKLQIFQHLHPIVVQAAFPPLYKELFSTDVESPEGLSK
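Compounds are pin-transferred onto Drosophila Schneider cells expressing a copper-inducible Gal4–ROR gamma transactivation domain fusion. After 1 hr, copper sulfate is added to 700 uM final; luciferase is read 20 hr later.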
LDHA block: qHTS assay for inhibitors of human lactate dehydrogenase. L-lactate dehydrogenase A chain (Homo sapiens), P00338. purified LDHA, NADH/diaphorase-resazurin fluorescence; active compounds read low. activity change, % (values are at about 110 or 230 µM). 480,000 tested, 0.15% active; in the data active = activity change below about -30%; inconclusive = mostly about -25% to -30%;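 note: plate controls were DMSO wells for no effect and wells without enzyme for full effect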
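Human LDH5 at 2 nM final in Tris HCl pH 7.4 with 0.06 mM NADH and 0.2 mM pyruvate, reacted 5 minutes at room temperature. Remaining NADH coupled via diaphorase/resazurin; resorufin fluorescence read at 0 and 20 minutes, normalized to enzyme-free and DMSO wells.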
Gal4-VP16 FLuc: VP16 counterscreen qHTS for inhibitors of ROR gamma transcriptional activity | Drosophila S2 Gal4-VP16 UAS-luciferase, luminescence, 20 h | Potency, µM (highest dose often 53.6 µM), without a hit: at the top dose activity, negative = inhibition, usual class: inhibitors | 310,000 tested, 3.5% active | AID 2546, 2010;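 note: Gal4-VP16 expression switched on by copper sulfate through the metallothionein promoter; potency is the fitted concentration of half-maximal effect; nearly all actives have a fitted effect of over 50% in size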
An asterisk follows results filed as active; ? = inconclusive; . = no result given; [ ] = remark or other dose. Unless noted, calls come from the whole dose curve; as a rule, active = well fitted curve in the direction sought with a large enough effect; inconclusive = small, poorly fitted or top-dose-only effect, or another doubt; inactive = no such curve, though single readings can be large; an effect the other way counts as inactive or inconclusive. Unless noted, % is set by controls: 0 for no effect and ±100 for the full control effect.

SMILES | IL1B secr inh | TDP1 cell noCPT | DT40 TDP1 CPT | RORg inh | LDHA block | Gal4-VP16 FLuc
Cn1cc(S(C)=O)c(=O)c2ccc(F)cc21 (stereo unspecified) | . | -0.9% | 0.4% | . | . | .
COc1ccc2c(C#N)c3ccccn3c2c1 | -8.7 | 23.1µM* | ? | 22.7% | 15.0 | 2.6%
O=S(=O)(NCC1(c2ccccc2)CCC1)c1cccc(F)c1 | . | . | . | . | -2.9 | .
O=C(O)CC(CC(=O)Nc1ccc(-n2ccc(C(F)(F)F)n2)cc1)c1ccccc1 (stereo unspecified) | 24.7 | 5.4% | 11.9% | 21.6% | -6.8 | -6.1%
CC(C)c1nc(=S)c2ccccc2[nH]1 | 13.1 | 18.4µM* | ? | 5.62µM* | 4.3 | 10µM*
NC(=O)CCc1nc2cc(C(F)(F)F)ccc2n(Cc2ccccc2)c1=O | -11.5 | ? | -15.4% | 38.0% | -4.0 | 2.1%
Cc1cc(C)cc(N(CC(=O)NC(C(C)C)C(C)C)S(=O)(=O)c2ccccc2)c1 | . | . | . | . | 7.0 | .
CC(C)n1nc(C(=O)NCCCN2CCCC2)c2ccccc2c1=O | . | . | . | . | 4.1 | .
CN(C)C(CNC(=O)CCc1nc2cc(Cl)ccc2n(Cc2ccccc2)c1=O)c1ccccc1 (stereo unspecified) | -66.8* | 16.4µM* | ? | . | 1.5 | .
O=C(CN1CCN(c2cnn(-c3ccccc3)c(=O)c2Cl)CC1)Nc1ccc2[nH]c(=O)[nH]c2c1 | . | . | . | . | 8.2 | .
CCc1nc2ccc(C(=O)O)cc2nc1CC | 0.0 | -16.0% | -24.5% | 0.708µM* | 3.5 | ?
Cc1ccc(NC(=O)Cn2c(=O)n(CCC(=O)N3CCc4ccccc4C3)c(=O)c3ccccc32)cc1 | . | 16.4µM* | 18.4µM* | . | -14.2 | .
Cc1ccsc1CN(CC1CCCO1)C(=O)COc1ccc(Cl)cc1Cl (stereo unspecified) | . | . | . | . | -2.7 | .
CC(=O)Nc1ccc(Oc2nc(-c3ccccn3)nc3ccccc23)cc1 | -94.0* | ? | ? | -2.5% | -3.9 | ?
CN(C)C(=O)CCc1c(-c2ccc(F)cc2)[nH]c2ccccc12 | . | . | . | . | -4.8 | .
COCCCCC(=NOCCN)c1ccc(C(F)(F)F)cc1 | . | 23.7µM* | 13.3µM* | -2.9% | . | -1.8%
CCN(CC)C(=O)/C=C/c1cccs1 | . | . | . | . | -2.1 | .
FC(F)(F)c1ccccc1/C=N/n1c(C2CCCCC2)n[nH]c1=S | -14.2 | -20.8% | -22.7% | 7.94µM* | 0.3 | ?
CN(C)c1ccc(NC(=S)NC(=O)/C=C/c2ccco2)cc1 | 3.2 | -23.0% | 1.4% | 14.1µM* | 6.4 | 9.3%
Cn1c(=N)n(CC(=O)c2ccc(F)cc2)c2ccccc21 | 2.2 | 13µM* | 16.4µM* | 8.91µM* | -5.2 | 11.2µM*
CCc1nc2oc3cc(OC)ccc3c(=O)c2c(=O)n1Cc1ccccc1 | -1.0 | ? | ? | 4.9% | -10.2 | -1.9%
Cc1cccc(CN2CCN(C(=O)c3cc(C4CC4)nn3-c3ccccc3)CC2)c1 | . | . | . | . | 3.0 | .
CC(=O)N(Cc1ccccc1)Cc1nc2sc(C)c(C)c2c(=O)[nH]1 | 94.7 | 13µM* | 7.0% | 3.2% | -5.4 | 3.8%
Cc1cccc(C)c1NC(=O)C1CCCN(c2cnc3ccccc3n2)C1 (stereo unspecified) | . | . | . | . | 7.6 | .
CC(=O)Oc1cccc2cc(-c3nc(-c4ccccc4)no3)c(=O)oc12 | . | . | . | . | 2.3 | .
SMILES | IL1B secr inh | TDP1 cell noCPT | DT40 TDP1 CPT | RORg inh | LDHA block | Gal4-VP16 FLuc
Cc1cc(C)cc(NC(c2cccc(Cl)c2)c2nnc(-c3ccccc3)o2)c1 (stereo unspecified) | . | ? | -26.6% | . | -3.1 | .
Cc1ccc(OCCn2cc(C(=S)N3CCCC3)c3ccccc32)cc1C | -15.0 | 4.11µM* | 8.2µM* | 6.31µM* | -3.5 | -2.4%[0.365 µM]
CCCCSc1nc(SCC(=O)NCc2ccco2)c2c3c(sc2n1)COC(C)(CC)C3 (stereo unspecified) | -5.3 | -5.9% | -1.1% | -6.9% | 0.0 | -11.2%
CCOc1ccc(C2CC(=O)Nc3nc(SCc4ccccc4C)[nH]c(=O)c32)cc1OC (stereo unspecified) | . | 14.6µM* | ? | . | -13.6 | .
CCCc1cc(=O)oc2cc(OCC(=O)NC3CCCC3)ccc12 | . | . | . | . | -0.5 | .
COc1ccc(C(=O)/C(Br)=C\C(=O)O)cc1 | . | ? | 2.66µM* | . | . | .
Cc1ccc(S(=O)(=O)N(C)CCCC(=O)NCc2ccc3c(c2)OCO3)cc1 | 26.0 | 23.1µM* | -14.7% | -12.7% | -1.5 | -11.4%
CCN1C(=O)S/C(=C\c2ccc(N3CCOCC3)cc2C)C1=O | -54.2* | 16.4µM* | 14.6µM* | 16.0% | -1.6 | 2.6%
Cc1ccc(Cn2ccc(=O)c(OCc3c(Cl)cccc3Cl)c2C)cc1 | -58.6* | 14.6µM* | 18.4µM* | ? | 2.3 | ?
COc1ccc(OC)c(CCNC(=O)CN2C(=O)COc3ccc(S(=O)(=O)N4CCCCCC4)cc32)c1 | . | . | . | . | -0.2 | .
CCCN1CCN(C(=O)CN2C(=O)c3cccnc3Oc3ccc(Cl)cc32)CC1 | . | . | . | . | -0.2 | .
Cc1cccc(NC(=O)CSc2cc(C)c(C#N)c3nc4ccccc4n23)c1 | 50.4 | 11.6µM* | 18.4µM* | 0.794µM* | -0.5 | ?
CCCc1nc(C#N)c(N2CCN(c3cccc(Cl)c3)CC2)o1 | . | . | . | . | 8.1 | .
COc1ccc2[nH]c(=O)c(CN(C(=O)c3cccc(Cl)c3)c3ccccc3OC)cc2c1 | . | ? | 23.1µM* | . | 5.2 | .
CCn1c(NC(=O)CCc2nc(-c3ccc(OC)c(OC)c3)no2)nc2ccccc21 | . | . | . | . | -4.5 | .
Cc1ccc(C(=O)OCC(=O)NCc2ccco2)cc1 | 5.6 | 3.1% | -4.3% | 0.0% | -5.9 | -2.4%
COc1ccc(OC)c(NC(=O)c2cnn(-c3ccc(C)cc3)c2C2CCNCC2)c1 | . | 25.9µM* | 20.6µM* | . | 13.4 | .
Cc1cccc(NC(=O)c2cnn(-c3ccc(F)cc3)c2C2CCNCC2)c1C | -21.7 | -27.2% | -28.5% | -11.2% | -6.2 | 7.4%
Cc1ccc2c(c1)C1CC(C)(O2)N(c2cccc(C(=O)NC3CCN(Cc4ccccc4)CC3)c2)C(=O)N1 (stereo unspecified) | -52.8* | ? | ? | -16.4% | -1.5 | 0.1%
